Compound activity: PubChem, Buhrlage Lab, Dana-Farber Cancer Institute and Novartis Institutes for BioMedical Research (Cambridge, Mass)
An excerpt weighted towards active compounds, which were near 5% of everything screened.
USP10 inh – human USP10 deubiquitinase inhibition | purified USP10, Ub-rhodamine fluorescence, 60 min | inhibition, % at 20 µM | actives 1.1% (n = 47,000) | AID 1645856
USP7 inh – blocks human USP7 ubiquitin-rhodamine cleavage; purified USP7, Ub-rhodamine cleavage fluorescence; AID 1645854; Q93009; inhibition, % at 20 µM; actives 0.3% (n = 47,000)
UCHL1 inh – blocks human UCHL1 ubiquitin-rhodamine cleavage; inhibition, % at 20 µM; P09936; AID 1645859; purified UCHL1, Ub-rhodamine cleavage fluorescence; actives 0.2% (n = 47,000)
USP8 block – inhibitors of human USP8 deubiquitinase; actives 4.2% (n = 47,000); P40818; inhibition, % at 20 µM; purified USP8, Ub-rhodamine cleavage fluorescence, 30 min; AID 1645853
Target sequence (P40818 whole entry, looked up): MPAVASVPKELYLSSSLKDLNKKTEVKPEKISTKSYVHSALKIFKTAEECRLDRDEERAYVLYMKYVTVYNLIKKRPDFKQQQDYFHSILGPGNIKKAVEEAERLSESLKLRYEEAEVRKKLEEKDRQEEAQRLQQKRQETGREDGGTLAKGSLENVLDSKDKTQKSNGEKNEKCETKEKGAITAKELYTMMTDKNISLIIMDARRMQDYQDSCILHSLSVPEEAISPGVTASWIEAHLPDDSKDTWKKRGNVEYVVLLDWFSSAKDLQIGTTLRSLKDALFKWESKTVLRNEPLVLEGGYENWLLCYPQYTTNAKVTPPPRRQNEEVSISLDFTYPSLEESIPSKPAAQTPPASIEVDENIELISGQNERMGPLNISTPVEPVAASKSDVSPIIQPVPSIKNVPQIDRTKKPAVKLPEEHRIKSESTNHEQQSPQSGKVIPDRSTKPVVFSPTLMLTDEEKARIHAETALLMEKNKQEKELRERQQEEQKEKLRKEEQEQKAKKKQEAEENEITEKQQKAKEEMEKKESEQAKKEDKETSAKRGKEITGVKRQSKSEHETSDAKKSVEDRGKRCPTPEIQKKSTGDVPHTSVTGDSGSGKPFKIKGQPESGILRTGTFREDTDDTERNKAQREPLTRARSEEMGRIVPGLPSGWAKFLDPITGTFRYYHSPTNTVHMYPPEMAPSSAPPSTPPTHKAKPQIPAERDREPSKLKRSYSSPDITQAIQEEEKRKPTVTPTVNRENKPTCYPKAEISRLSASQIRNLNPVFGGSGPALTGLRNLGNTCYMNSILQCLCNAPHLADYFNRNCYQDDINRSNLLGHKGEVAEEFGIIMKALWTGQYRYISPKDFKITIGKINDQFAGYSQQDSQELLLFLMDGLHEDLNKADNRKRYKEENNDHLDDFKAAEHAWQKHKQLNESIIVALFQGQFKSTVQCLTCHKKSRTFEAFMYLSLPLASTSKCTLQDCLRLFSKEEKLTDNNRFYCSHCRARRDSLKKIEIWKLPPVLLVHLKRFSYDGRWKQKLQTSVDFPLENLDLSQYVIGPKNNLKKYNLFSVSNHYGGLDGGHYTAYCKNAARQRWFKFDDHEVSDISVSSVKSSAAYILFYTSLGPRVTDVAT
* marks the source's active call; other numbers are inactive results. Cut-off read from the data, not from the text of the source: active = inhibition above about 30%; inactive = the rest.

`Cc1ccc(NC(=O)c2cnc(N3CCOCC3)nc2)cc1F` gave USP10 inh 1, USP7 inh -43, UCHL1 inh 0 and USP8 block 13.
Cc1ccnc(SCC(=O)N2CCC(c3ccncc3)CC2)n1 was read as USP10 inh -1, USP7 inh 1, UCHL1 inh -1 and USP8 block 0.
For O=C(NCCc1nc2ccccc2n1CCCOc1ccccc1Cl)C1CCCCC1 the results were USP10 inh 31*, USP7 inh -5, UCHL1 inh -4 and USP8 block 74*.
COCCC(=O)N1CCC2(CN(Cc3ccc(-c4ccccc4)cc3)C2)C1 was read as USP10 inh -3, USP7 inh -3, UCHL1 inh -1 and USP8 block -17.
COc1ccc(NC(=O)CN2CC(C)Sc3ccccc32)cc1 (stereo unspecified) was read as USP10 inh -4, USP7 inh 2, UCHL1 inh 1 and USP8 block 44*.
For CCCCN1CCS(=O)(=O)c2c(Cl)c(F)nc(Oc3ccc(OC)cc3)c21 the results were USP10 inh 9, USP7 inh 7, UCHL1 inh 7 and USP8 block 50*.
`O=C(CN1CCC2(CCC1=O)NC(=O)c1ccccc1N2)NCc1ccc(F)cc1` (stereo unspecified) gave USP10 inh 0, USP7 inh 4, UCHL1 inh 2 and USP8 block 9.
O=C1CCC[C@H]2[C@@H](C[C@@H](c3ccccc3F)N2C(=O)Cc2ccc(F)cc2)N1 was read as USP10 inh 3, USP7 inh -23, UCHL1 inh -1 and USP8 block -9.
For CC(C)OC(=O)c1cc2c(ccn2C)n1Cc1ccc2ccccc2n1 the results were USP10 inh -9, USP7 inh -9, UCHL1 inh -13 and USP8 block 56*.
Screening CCC1(CC)Oc2ccc(C(=O)CCN(C)C)cc2O1 returned USP10 inh 6, USP7 inh 7, UCHL1 inh 2 and USP8 block 32*.
CCN(CC)C(=O)c1nc2c(s1)CCN(C(=O)Nc1ccccc1)CC2 was read as USP10 inh 0, USP7 inh -2, UCHL1 inh -1 and USP8 block -16.
Screening COc1ccc(-c2nc(SCC(=O)Nc3ccc(Cl)cc3F)n[nH]2)cc1 returned USP10 inh 6, USP7 inh -6, UCHL1 inh -1 and USP8 block -32.
CN(c1nc(-c2cccs2)nc2ccccc12)C1CCCCC1 was read as USP10 inh 3, USP7 inh 3, UCHL1 inh 2 and USP8 block 6.
`Cc1ccc(-n2ncc3c(=O)[nH]c(SCC(=O)NCc4ccco4)nc32)cc1C` gave USP10 inh 13, USP7 inh 2, UCHL1 inh -1 and USP8 block 39*.
COc1ccc(NS(=O)(=O)c2cccc(NC(=O)CCC(=O)c3ccc(Cl)cc3)c2)cc1 was read as USP10 inh 15, USP7 inh -1, UCHL1 inh 6 and USP8 block 6.
`Cc1ccc(CSc2nc3ccccc3c(=O)[nH]2)cc1` gave USP10 inh 6, USP7 inh 4, UCHL1 inh 0 and USP8 block 6.
For C=C/C(C)=C/[C@@]1(C)SC(=O)C(C)=C1O the results were USP10 inh 18, USP7 inh -9, UCHL1 inh 21 and USP8 block 41*.
`O=S1(=O)CCN(Cc2c(F)cccc2F)c2c(F)nc(N3CCOCC3)c(F)c21` gave USP10 inh 6, USP7 inh -5, UCHL1 inh 9 and USP8 block 93*.
Screening O=C(c1cccc(F)c1)N1CCC(Nc2cccnc2)C1 (stereo unspecified) returned USP10 inh -4, USP7 inh -45, UCHL1 inh -23 and USP8 block 25.
COc1cccc(N2CCN(c3ccc4nnc(CCC(=O)N5CCCC5)n4n3)CC2)c1 was read as USP10 inh 0, USP7 inh 5, UCHL1 inh 4 and USP8 block 15.
Cc1cnnn1-c1ccc(C(=O)Nc2ccccc2F)cc1 was read as USP10 inh -2, USP7 inh 5, UCHL1 inh 3 and USP8 block 1.
Cc1cccc(C(=O)Nc2cccc(SC(C(=O)Nc3ccc(O)c(C(=O)O)c3)c3ccccc3)c2)c1 (stereo unspecified) was read as USP10 inh 31*, USP7 inh 27, UCHL1 inh 25 and USP8 block 88*.
`O=c1c(-c2nc(-c3ccncc3)no2)cccn1Cc1c(F)cccc1Cl` gave USP10 inh -7, USP7 inh 20, UCHL1 inh -3 and USP8 block 51*.
For O=C(NCc1ccc(F)cc1)c1csc(C(=O)N2CCCC2)n1 the results were USP10 inh 5, USP7 inh -1, UCHL1 inh 0 and USP8 block -6.
Screening COc1ccccc1CNC(=O)CCCCn1c(=O)c2ccccc2n(Cc2cc(=O)n3c(C)cccc3n2)c1=O returned USP10 inh 0, USP7 inh -3, UCHL1 inh 7 and USP8 block 45*.
CN1[C@@H](CCC(=O)N2CCN(c3ccccn3)CC2)CNC(=O)[C@H]2NCC[C@H]21 was read as USP10 inh 0, USP7 inh 5, UCHL1 inh -2 and USP8 block 9.
`COC(=O)CN1C(=O)CSc2ccc(S(=O)(=O)Nc3cccc(F)c3)cc21` gave USP10 inh 3, USP7 inh 3, UCHL1 inh 0 and USP8 block 10.
`Cc1nc(C2COCCN2C(=O)c2cc(C(C)(C)C)[nH]n2)cc(=O)[nH]1` (stereo unspecified) gave USP10 inh 2, USP7 inh -1, UCHL1 inh 37* and USP8 block 0.
`O=C(/C=C/c1ccc(F)cc1)N1CCc2ccccc2C1` gave USP10 inh 1, USP7 inh -3, UCHL1 inh 2 and USP8 block 88*.
O=S(=O)(Nc1ccc2[nH]ncc2c1)c1ccc(Cl)cc1F was read as USP10 inh 1, USP7 inh -3, UCHL1 inh 4 and USP8 block 37*.
For Fc1cccc(-n2cc(-c3noc(-c4ccc[nH]4)n3)nn2)c1 the results were USP10 inh 1, USP7 inh -1, UCHL1 inh 2 and USP8 block 35*.
Cc1cccc(NC(=O)c2cn(-c3cc(N4CCCC4)ncn3)cn2)c1 was read as USP10 inh -1, USP7 inh -54, UCHL1 inh -50 and USP8 block -50.
CCn1cc(C(=O)N2CCCCCC2)c(=O)c2cc(S(=O)(=O)N3CCCCCC3)ccc21 was read as USP10 inh -4, USP7 inh -6, UCHL1 inh -8 and USP8 block -10.
